About 83,000 compounds went through this panel and 20% of them were active in at least one assay; those are over-represented in the sample as a whole.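 Cells were grown in 96-well plates and exposed to the test compound at a single concentration for 48 hours; results are reported as percent growth, with values below 10 considered active.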 A number with no mark means an inactive call. Activity calls are given as the source filed them.
Columns and labels:
Assay in all cases: NCI-60 one-dose screen, 48 h (100 = growth as untreated, 0 = no growth, -100 = all killed)
HCT-15 colon = conditions: 10 µM unless noted
HT29 colon = conditions: 10 µM unless noted
SNB-75 CNS = conditions: 10 µM unless noted
SNB-19 CNS = conditions: 10 µM unless noted
U251 CNS = conditions: 10 µM unless noted
PC-3 prostate = conditions: 10 µM unless noted
SK-MEL-5 melanoma = conditions: 10 µM unless noted
UACC-62 melanoma = conditions: 10 µM unless noted
LOX IMVI melanoma = conditions: 10 µM unless noted
SK-MEL-28 melanoma = conditions: 10 µM unless noted
SK-MEL-2 melanoma = conditions: 10 µM
EKVX NSCLC = conditions: 10 µM unless noted
SN12C renal = conditions: 10 µM unless noted
UO-31 renal = conditions: 10 µM unless noted
TK-10 renal = conditions: 10 µM unless noted
ACHN renal = conditions: 10 µM unless noted
CAKI-1 renal = conditions: 10 µM unless noted
CCRF-CEM leukemia = conditions: 10 µM unless noted
MOLT-4 leukemia = conditions: 10 µM unless noted
A498 renal = conditions: 10 µM unless noted

SMILES	growth (HCT-15 colon)	growth (HT29 colon)	growth (SNB-75 CNS)	growth (SNB-19 CNS)	growth (U251 CNS)	growth (PC-3 prostate)	growth (SK-MEL-5 melanoma)	growth (UACC-62 melanoma)	growth (LOX IMVI melanoma)	growth (SK-MEL-28 melanoma)	growth (SK-MEL-2 melanoma)	growth (EKVX NSCLC)	growth (SN12C renal)	growth (UO-31 renal)	growth (TK-10 renal)	growth (ACHN renal)	growth (CAKI-1 renal)	growth (CCRF-CEM leukemia)	growth (MOLT-4 leukemia)	growth (A498 renal)
COc1ccc2c(CCCCC(c3ccccc3)c3ccccc3)c3[n+](cc2c1OC)CCc1cc2c(cc1-3)OCO2	-47% (active)	-73.7% (active)	-74% (active)	-65.2% (active)	-93.2% (active)	-75% (active)	-99.5% (active)	-63.6% (active)	-100% (active)	-82.1% (active)	-70.4% (active)	-31.8% (active)	-77.7% (active)	-42.1% (active)	-51% (active)	-19.1% (active)	16.6%	5.53% (active)	-20.7% (active)	–
COc1cc(-c2nc(C(=O)Nc3ccc(C)cc3)nn2-c2ccc(F)c(F)c2)cc(OC)c1OC	94.7%	75.5%	84.9%	104%	100%	96.7%	95.8%	105%	99%	108%	89.5%	99.9%	97.5%	72.9%	98.8%	105%	–	102%	94.9%	112%
CCCCCCCC(=O)SCC/C=C/[C@@H]1CC(=O)NCc2nc(co2)C2=N[C@@](C)(CS2)C(=O)N[C@@H](C(C)C)C(=O)O1	0.603% (active)	2.22% (active)	26.1%	9.15% (active)	-61.2% (active)	9.75% (active)	-93.5% (active)	-68% (active)	-97.2% (active)	-37.2% (active)	-3.78% (active)	16.2%	12.6%	-13.5% (active)	-18.6% (active)	-27.5% (active)	-50.8% (active)	19.3%	3.84% (active)	–
CC(C)[C@@H](C)/C=C/[C@@H](C)[C@H]1CCC2=C3C=CC4=CC(=O)CC[C@]4(C)[C@H]3CC[C@@]21C	99.7%	74.3%	96.7%	100%	88.7%	62.8%	89.5%	94.9%	101%	113%	101%	99.1%	101%	92%	87.8%	109%	93.9%	82.2%	85.5%	–
COc1ccc(C2CC(=O)c3c(O)c(OC)c(OC)c(OC)c3O2)c(O)c1 (configuration not stated)	10.3%	65.3%	38.1%	35.6%	24.3%	29%	20%	37%	44.2%	61.2%	52%	48.4%	47.4%	54.2%	73.1%	44.3%	41.1%	25.5%	22.6%	–
Nc1nc(N)c2cc(CNc3ccc(C(=O)NC(CC(=O)O)C(=O)O)cc3)ccc2n1 (configuration not stated)	36.9%	19.8%	52.8%	43.4%	38.1%	31.2%	21.8%	3.72% (active)	15.2%	54.3%	72.3%	43.2%	15.5%	35.8%	61.2%	25.9%	–	23%	32.8%	19.1%
CC1(/C=N/NC(N)=S)NC(=O)NC1=O (configuration not stated)	104%	93.3%	90.6%	108%	94.5%	93%	100%	95.6%	101%	117%	105%	99.1%	95.5%	96.5%	96.5%	108%	96.7%	100%	82%	–
COC(=O)CC[C@@H](C)[C@H]1CC[C@H]2C3CC[C@@H]4C[C@@H]5CC[C@]4(C)[C@@]3(O5)[C@H](Br)[C@@H](Br)[C@]12C (some centres not stated)	97.3%	81.6%	84.3%	106%	88.6%	77.9%	99.3%	86.3%	97.1%	105%	93%	84.8%	98.1%	93.7%	97.7%	96.8%	80.3%	95.6%	76%	–
